Source: PubChem BioAssay (several laboratories)
tim23-1 inh: growth inhibitors of tim23-1 mutant yeast. S. cerevisiae tim23-1 growth, BacTiter-Glo luminescence, 24 h. inhibition, % at 20 µM. AID 463212. 330,000 tested, 1.3% active;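 active = growth inhibition of the mutant yeast at or above 50%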;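 note: temperature-sensitive mutant grown at 25 °C; plate controls were DMSO-treated mutant yeast for no effect and medium wells lacking yeast for full effect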
NALP1 inh: inhibitors of NALP1 inflammasome in yeast. S. cerevisiae NALP1/ASC/caspase-1 growth, X-gal OD620, 72 h. inhibition, % at 10 µM. 280,000 tested, 0.61% active. AID 2071; in the data active = inhibition mostly above about 24%, no sharp cut-off; inactive = mostly below about 32%
TIM10 inh: TIM10 yeast growth inhibition; S. cerevisiae TIM10 strain growth, BacTiter-Glo luminescence, 24 h; AID 463195; inhibition, % at 10 µM; 330,000 tested, 1.4% active;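 active = inhibition of 40% or more at the single tested concentration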;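 note: wild-type TIM10 isogenic control strain grown at permissive 25 °C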
PfHsp90 yeast 2: reduces growth (ATP signal) of yeast expressing P. falciparum Hsp90. S. cerevisiae expressing PfHsp90, BacTiter-Glo ATP, 48 h; yeast lacking PDR1 and PDR3 efflux regulators. 310,000 tested, 0.32% active. inhibition, % at 9.4 µM;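 active = every replicate shows inhibition above about 80%, whatever the replicate mean, limit read from the data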;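 note: 0% = DMSO neutral controls and 100% = 20 µM radicicol positive controls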
tim10-1 inh: inhibits growth of tim10-1 mutant yeast. S. cerevisiae tim10-1 ts strain growth, BacTiter-Glo, 24 h. inhibition, % at 20 µM. 330,000 tested, 2.2% active. AID 463190;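 active = inhibition of at least 40%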;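 note: mutant grown at 25 °C; 0% = DMSO wells with yeast and 100% = wells holding no yeast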
NLRP3 yeast inh: NALP3 inhibition in yeast; Yeast reconstituted NLRP3/ASC/caspase-1, beta-gal luminescence, 24 h; inhibition, % at 10 µM; 330,000 tested, 0.39% active;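 active = inhibition of 50% or more; inactive = inhibition below 50%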;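 note: plate controls were induced DMSO wells for no effect and uninduced yeast grown without galactose for full effect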
tim10 confirm: TIM10 yeast growth inhibition, confirmed. shares compounds with TIM10 inh. 4,600 tested, 63% active. inhibition, % at 10 µM. AID 463215. S. cerevisiae tim10 strain growth, BacTiter-Glo luminescence, 24 h;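 active = inhibition of yeast growth at or above a set limit in either of two replicates at 10 µM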;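 note: this counterscreen used the strain with wild-type TIM10; 0% = yeast with DMSO and 100% = medium wells lacking yeast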
* hit, by the source's call; / = not tested or not shown. Most compounds without a hit are left out; they make up all but 4.2% or so of the library.

SMILES | tim23-1 inh | NALP1 inh | TIM10 inh | PfHsp90 yeast 2 | tim10-1 inh | NLRP3 yeast inh | tim10 confirm
CCCCN(CC)CCCNC(=O)c1cn(-c2ccc(OC)cc2)c(=O)c2ccccc12 | -7.1 | -82.0 | 2.8 | -35.8 | 3.7 | 10.5 | /
COc1ccc(C(=O)NC(=S)N2CCNC(=O)C2)cc1Br | 15.6 | -8.1 | -12.4 | 14.0 | 0.2 | 11.9 | /
CC(=O)c1cc2c(cc1N/C(=N/S(=O)(=O)c1ccc(C)cc1)c1ccccc1)OCO2 | 30.4 | 19.7 | 42.7* | 24.9 | 25.7 | 15.0 | 2.1
Oc1ccc(N=Nc2c(O)ccc3ccccc23)cc1 | 49.4 | / | 53.9* | 126.8* | 32.9 | 34.8 | 64.7*
COc1ccc(N(CC(=O)Nc2cc(Cl)ccc2OC)S(=O)(=O)c2c(C)[nH]c(=O)[nH]c2=O)cc1 | -0.1 | 4.4 | 43.7* | -9.0 | -8.1 | -0.9 | -2.5
O=C1C(=C2SCCCS2)CC/C1=C\c1ccc(F)cc1 | 18.4 | 1.2 | 41.9* | 7.6 | -28.3 | 25.4 | 40.7*
Cc1ccc(CC(=O)OCC(=O)NC2CCCC(C)C2C)cc1C (stereo not given) | 4.9 | -4.3 | 50.2* | 17.3 | 24.2 | 5.4 | 14.2
CCn1cc(/C=C(\NC(=O)c2cc(OC)c(OC)c(OC)c2)C(=O)NCCCN2CCOCC2)c2ccccc21 | 9.4 | 5.3 | 3.7 | 13.4 | 20.1 | -0.4 | /
COc1nnc(-c2ccc(N3CCOCC3)c(NC(=O)C3CCCCC3)c2)c2ccccc12 | 33.2 | 7.2 | 41.0* | -9.6 | 34.7 | -5.9 | 24.9
O=S(=O)(c1ccc2c(c1)CCCC2)N1CCNCC1 | -6.2 | / | 4.7 | 4.1 | 0.3 | 10.9 | /
O=C1CC(c2cccc(Cl)c2)CC(O)=C1C=Nc1cccc(Cl)c1 (stereo not given) | -13.5 | 48.9 | 78.8* | 13.8 | 14.6 | 24.8 | 80.0*
CC1CCN(C(=S)c2cn(Cc3ccc(F)cc3)c3ccccc23)CC1 | 27.5 | 18.9 | 54.6* | -10.0 | 35.5 | 20.2 | 38.1*
COc1cc(-c2c(C#N)c(N)nc3c2CCCC3)ccc1O | 15.7 | 16.8 | 5.3 | -7.7 | 8.0 | -2.4 | /
Cc1cccc(NC(=O)CNC(=O)CN2C(=O)NC(C)(CCC(C)C)C2=O)c1C (stereo not given) | / | / | / | -11.1 | / | / | /
O=C(Nc1ccc(Cc2ccncc2)cc1)c1cccs1 | 33.6 | 3.0 | 41.3* | -14.9 | -0.6 | -16.7 | -4.7
O=C1CC(c2ccccc2)CC(O)=C1C=Nc1ccccc1 (stereo not given) | 25.1 | 29.1 | -8.7 | 25.1 | 24.4 | 26.4 | /
Cc1ccc(Cc2cnc(NC(=O)C3CCCO3)s2)cc1 (stereo not given) | 32.6 | -6.8 | 18.8 | 9.2 | 23.6 | 19.9 | /
NC(=NC(=O)c1ccccc1)N1CCN(C(c2ccccc2)c2ccccc2)CC1 | 6.8 | / | 9.6 | -9.8 | 5.1 | 6.8 | /
O=C(CSc1ccc2ccccc2n1)N/N=C/c1ccccc1O | 29.9 | 10.5 | 40.8* | -0.2 | 18.6 | 22.4 | 10.4
O=C(COc1cccc(OC(F)F)c1)Nc1ccc(SC(F)F)cc1 | 43.8 | 8.1 | 49.9* | 3.2 | 38.3 | 34.1 | 38.6*
COc1ccc(Sc2nnc(Cc3ccccc3)c3ccccc23)cc1 | 22.8 | -6.1 | 28.4 | 4.0 | 31.2 | 9.0 | /
Cc1cc(Cl)ccc1OCC(=O)NNC(=O)c1cccnc1 | 1.8 | 3.8 | 80.1* | -32.1 | -22.0 | 3.1 | -7.1
COc1ccc(-n2c(SCC(=O)Nc3cccc(S(N)(=O)=O)c3)nc3ccccc3c2=O)cc1OC | 5.8 | -8.6 | 6.0 | -28.9 | 3.2 | -4.7 | /
O=C(CCCN1C(=O)/C(=C\c2cccc(Br)c2)SC1=S)Nc1cccnc1 | 36.9 | -11.0 | 44.8* | -10.0 | 35.5 | 19.9 | 29.0
CCn1c(NCc2cccs2)nc2ccccc21 | 9.8 | 4.7 | -0.9 | -10.2 | 1.5 | 12.8 | /
CCNC(=S)N/N=C/c1cn(Cc2ccc(F)cc2)c2ccccc12 | 40.5 | 3.1 | 43.4* | 9.1 | 31.8 | 20.4 | 50.7*
Cc1ccc(-n2cc3c(-c4cccc(Br)c4)nnc(C)c3n2)cc1 | 41.3 | / | 44.4* | 4.7 | 34.7 | 24.8 | 30.7*
NC(=O)c1nsc(C(=O)N(c2ccccc2F)C(C(=O)NCc2ccccc2)c2ccc(O)cc2)c1N (stereo not given) | -4.5 | 22.1 | 95.6* | -26.8 | -7.1 | 1.2 | 7.6
CCOc1cc(Cl)c(S(=O)(=O)NCCCn2ccnc2)cc1Cl | -9.4 | / | 1.1 | 9.6 | 5.8 | 14.6 | /
